Inconclusive results are not listed. Entries that show only a call come without a potency. Activity calls are given as the source filed them. Calls come from the whole dose curve; as a rule, active = well fitted inhibition curve with a large enough effect; inconclusive = small, poorly fitted or top-dose-only effect; inactive = flat fitted curve, though single readings scatter.
How the values were obtained:
Assay in all cases: qHTS profiling for inhibitors of Plasmodium falciparum proliferation (AID 504749); note: nearly all actives have a fitted effect of over 60% in size
Conditions in all cases: P. falciparum in erythrocytes, SYBR Green DNA, 72 h; series mostly up to 28.7 µM
CP191 = system: CP191
Summary of the method: (§1)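 Quantitative HTS: compounds pinned into medium, infected erythrocytes added (0.3% parasitemia, 2.5% hematocrit), 72 h culture at 37 C under 5% CO2. Saponin/Triton lysis with SYBR Green I, overnight RT, then fluorescence read.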

CP192 = system: CP192
Summary of the method: as §1

CP194 = system: CP194
Summary of the method: as §1

CP201 = system: CP201
Summary of the method: as §1

CP203 = system: CP203
Summary of the method: as §1

CP211 = system: CP211
Summary of the method: as §1

CP217 = system: CP217
Summary of the method: as §1

CP237 = system: CP237
Summary of the method: as §1

CP238 = system: CP238
Summary of the method: as §1

CP247 = system: CP247
Summary of the method: as §1

CP250 = system: CP250
Summary of the method: as §1

CP252 = system: CP252
Summary of the method: as §1

CP256 = system: CP256
Summary of the method: as §1

CP260 = system: CP260
Summary of the method: as §1

CP262 = system: CP262
Summary of the method: as §1

CP265 = system: CP265
Summary of the method: as §1

CP266 = system: CP266
Summary of the method: as §1

CP268 = system: CP268
Summary of the method: as §1

CP269 = system: CP269
Summary of the method: as §1

CP215 = system: CP215
Summary of the method: as §1
Potency is the fitted concentration of half-maximal effect.

Which results are given for `CCOc1ccc(NC(C)=O)cc1`?
Potency (CP191): inactive; Potency (CP192): inactive; Potency (CP194): inactive; Potency (CP201): inactive; Potency (CP203): inactive; Potency (CP211): inactive; Potency (CP217): inactive; Potency (CP237): inactive; Potency (CP238): inactive; Potency (CP247): inactive; Potency (CP250): inactive; Potency (CP252): inactive; Potency (CP256): inactive; Potency (CP260): inactive; Potency (CP262): inactive; Potency (CP265): inactive; Potency (CP266): inactive; Potency (CP268): inactive; Potency (CP269): inactive

For `O=C1C(CCS(=O)c2ccccc2)C(=O)N(c2ccccc2)N1c1ccccc1` (stereo not given), which Potency (CP191) is on record?
Its Potency is “inactive”.

What about the Potency (CP192) of the same compound?
Its Potency is “inactive”.

And the Potency (CP194)?
The Potency was “inactive”.

And the Potency (CP201)?
The Potency was “inactive”.

What about the Potency (CP203) of the same compound?
The Potency was “inactive”.

What about the Potency (CP211) of the same compound?
Its Potency is “inactive”.

And the Potency (CP217)?
The Potency was “inactive”.

What about the Potency (CP237) of the same compound?
Its Potency is “inactive”.

What about the Potency (CP238) of the same compound?
Its Potency is “inactive”.

And the Potency (CP247)?
Its Potency is “inactive”.

And the Potency (CP250)?
The Potency was “inactive”.

What about the Potency (CP252) of the same compound?
Its Potency is “inactive”.

What about the Potency (CP256) of the same compound?
Its Potency is “inactive”.

What about the Potency (CP260) of the same compound?
The Potency was “inactive”.

What about the Potency (CP262) of the same compound?
The Potency was “inactive”.

What about the Potency (CP265) of the same compound?
The Potency was “inactive”.

And the Potency (CP266)?
The Potency was “inactive”.

What about the Potency (CP268) of the same compound?
The Potency was “inactive”.

And the Potency (CP269)?
The Potency was “inactive”.

What does the source list for `Cc1cccc(C)c1NC(=O)CN1CCCC1`?
Potency (CP191): inactive; Potency (CP192): inactive; Potency (CP194): inactive; Potency (CP201): inactive; Potency (CP203): inactive; Potency (CP211): inactive; Potency (CP215): inactive; Potency (CP217): inactive; Potency (CP238): inactive; Potency (CP247): inactive; Potency (CP252): inactive; Potency (CP256): inactive; Potency (CP260): inactive; Potency (CP262): inactive; Potency (CP265): inactive; Potency (CP268): inactive; Potency (CP269): inactive

Which Potency (CP191) does the source give for `C[N+]1(CC2COC(c3ccccc3)(C3CCCCC3)O2)CCCCC1` (stereo not given) here?
Its Potency is 5.62 µM (active).

What about the Potency (CP192) of the same compound?
Its Potency is 4.78 µM (active).

What about the Potency (CP194) of the same compound?
Its Potency is 6.01 µM (active).

And the Potency (CP201)?
Its Potency is 10.7 µM (active).

And the Potency (CP203)?
The Potency was 4.78 µM (active).

And the Potency (CP211)?
Its Potency is 4.78 µM (active).

What about the Potency (CP215) of the same compound?
The Potency was 5.36 µM (active).

And the Potency (CP217)?
The Potency was 8.91 µM (active).

And the Potency (CP237)?
The Potency was 7.08 µM (active).

What about the Potency (CP238) of the same compound?
Its Potency is 7.08 µM (active).

And the Potency (CP252)?
Its Potency is 10 µM (active).

What about the Potency (CP256) of the same compound?
The Potency was 10 µM (active).

And the Potency (CP260)?
The Potency was 4.47 µM (active).

And the Potency (CP262)?
The Potency was 5.36 µM (active).

And the Potency (CP265)?
Its Potency is 10 µM (active).

What about the Potency (CP266) of the same compound?
Its Potency is 8.49 µM (active).

What about the Potency (CP268) of the same compound?
The Potency was 7.57 µM (active).

What about the Potency (CP269) of the same compound?
The Potency was 4.78 µM (active).

`FC1(F)C(F)(F)C(F)(F)C2(F)C(F)(F)C(F)(F)C(F)(F)C(F)(F)C2(F)C1(F)F` (stereo not given) was tested. Which Potency (CP191) did it give?
Its Potency is “inactive”.

And the Potency (CP192)?
The Potency was “inactive”.

And the Potency (CP194)?
Its Potency is “inactive”.

And the Potency (CP201)?
The Potency was “inactive”.

What about the Potency (CP203) of the same compound?
Its Potency is “inactive”.

And the Potency (CP211)?
The Potency was “inactive”.

What about the Potency (CP215) of the same compound?
Its Potency is “inactive”.

And the Potency (CP217)?
The Potency was “inactive”.

And the Potency (CP237)?
Its Potency is “inactive”.

What about the Potency (CP238) of the same compound?
Its Potency is “inactive”.

What about the Potency (CP247) of the same compound?
Its Potency is “inactive”.

What about the Potency (CP250) of the same compound?
Its Potency is “inactive”.

What about the Potency (CP252) of the same compound?
The Potency was “inactive”.

What about the Potency (CP256) of the same compound?
Its Potency is “inactive”.

What about the Potency (CP262) of the same compound?
The Potency was “inactive”.

What about the Potency (CP265) of the same compound?
Its Potency is “inactive”.

And the Potency (CP266)?
The Potency was “inactive”.

And the Potency (CP268)?
The Potency was “inactive”.

What about the Potency (CP269) of the same compound?
The Potency was “inactive”.

For `OCCOCCN1CCN(C2=Nc3ccccc3Sc3ccccc32)CC1`, which Potency (CP191) is on record?
The Potency was “inactive”.

What about the Potency (CP192) of the same compound?
Its Potency is “inactive”.

What about the Potency (CP194) of the same compound?
The Potency was “inactive”.

And the Potency (CP201)?
The Potency was “inactive”.

What about the Potency (CP203) of the same compound?
Its Potency is “inactive”.

And the Potency (CP211)?
Its Potency is “inactive”.

What about the Potency (CP215) of the same compound?
Its Potency is “inactive”.

And the Potency (CP217)?
Its Potency is “inactive”.

What about the Potency (CP238) of the same compound?
The Potency was “inactive”.

What about the Potency (CP247) of the same compound?
The Potency was “inactive”.

What about the Potency (CP250) of the same compound?
Its Potency is “inactive”.

What about the Potency (CP252) of the same compound?
The Potency was “inactive”.

And the Potency (CP256)?
Its Potency is “inactive”.

What about the Potency (CP260) of the same compound?
The Potency was “inactive”.

And the Potency (CP262)?
The Potency was “inactive”.

What about the Potency (CP265) of the same compound?
The Potency was “inactive”.

What about the Potency (CP268) of the same compound?
The Potency was “inactive”.

What about the Potency (CP269) of the same compound?
Its Potency is “inactive”.

For `NCCNc1cccc2ccccc12`, which Potency (CP191) is on record?
The Potency was “inactive”.

What about the Potency (CP192) of the same compound?
Its Potency is “inactive”.

And the Potency (CP194)?
Its Potency is “inactive”.

What about the Potency (CP201) of the same compound?
Its Potency is “inactive”.

And the Potency (CP203)?
Its Potency is “inactive”.

What about the Potency (CP211) of the same compound?
The Potency was “inactive”.

What about the Potency (CP215) of the same compound?
Its Potency is “inactive”.

And the Potency (CP217)?
The Potency was “inactive”.

What about the Potency (CP238) of the same compound?
The Potency was “inactive”.

What about the Potency (CP247) of the same compound?
Its Potency is “inactive”.

What about the Potency (CP250) of the same compound?
Its Potency is “inactive”.

What about the Potency (CP252) of the same compound?
Its Potency is “inactive”.

What about the Potency (CP256) of the same compound?
The Potency was “inactive”.

What about the Potency (CP260) of the same compound?
Its Potency is “inactive”.

And the Potency (CP262)?
The Potency was “inactive”.

And the Potency (CP265)?
The Potency was “inactive”.

What about the Potency (CP266) of the same compound?
The Potency was “inactive”.

What about the Potency (CP268) of the same compound?
Its Potency is “inactive”.

What about the Potency (CP269) of the same compound?
The Potency was “inactive”.

Which results are given for `Nc1ccc(S(=O)(=O)Nc2cnc3ccccc3n2)cc1`?
Potency (CP191): inactive; Potency (CP192): inactive; Potency (CP194): inactive; Potency (CP201): inactive; Potency (CP203): inactive; Potency (CP211): inactive; Potency (CP217): inactive; Potency (CP237): inactive; Potency (CP238): inactive; Potency (CP247): inactive; Potency (CP250): inactive; Potency (CP252): inactive; Potency (CP256): inactive; Potency (CP260): inactive; Potency (CP262): inactive; Potency (CP265): inactive; Potency (CP266): inactive; Potency (CP268): inactive; Potency (CP269): inactive

What does the source list for `O=C(Nc1ccc([N+](=O)[O-])cc1)Nc1ccc([N+](=O)[O-])cc1`?
Potency (CP191): inactive; Potency (CP192): inactive; Potency (CP194): inactive; Potency (CP201): inactive; Potency (CP203): inactive; Potency (CP211): inactive; Potency (CP217): inactive; Potency (CP237): 3.98 µM (active); Potency (CP238): inactive; Potency (CP247): inactive; Potency (CP250): inactive; Potency (CP252): inactive; Potency (CP256): inactive; Potency (CP260): 3.55 µM (active); Potency (CP262): inactive; Potency (CP265): inactive; Potency (CP266): inactive; Potency (CP268): inactive; Potency (CP269): inactive

Which results are given for `Cc1cccc(C)c1NC(=O)c1ccccc1C(=O)O`?
Potency (CP191): inactive; Potency (CP192): inactive; Potency (CP194): inactive; Potency (CP201): inactive; Potency (CP203): inactive; Potency (CP211): inactive; Potency (CP215): inactive; Potency (CP217): inactive; Potency (CP237): inactive; Potency (CP238): inactive; Potency (CP247): inactive; Potency (CP250): inactive; Potency (CP252): inactive; Potency (CP260): inactive; Potency (CP262): inactive; Potency (CP265): inactive; Potency (CP266): inactive; Potency (CP268): inactive; Potency (CP269): inactive

Which Potency (CP191) does the source give for `COc1cc(C)nc(-n2nc(C)cc2OC)n1` here?
Its Potency is “inactive”.

And the Potency (CP194)?
The Potency was “inactive”.

What about the Potency (CP201) of the same compound?
The Potency was “inactive”.

What about the Potency (CP203) of the same compound?
Its Potency is “inactive”.

What about the Potency (CP211) of the same compound?
Its Potency is “inactive”.

And the Potency (CP215)?
The Potency was “inactive”.

And the Potency (CP217)?
Its Potency is “inactive”.

And the Potency (CP237)?
Its Potency is “inactive”.

What about the Potency (CP238) of the same compound?
The Potency was “inactive”.

What about the Potency (CP247) of the same compound?
Its Potency is “inactive”.

What about the Potency (CP250) of the same compound?
Its Potency is “inactive”.

And the Potency (CP252)?
Its Potency is “inactive”.

And the Potency (CP256)?
The Potency was “inactive”.

What about the Potency (CP260) of the same compound?
The Potency was “inactive”.

What about the Potency (CP262) of the same compound?
Its Potency is “inactive”.

And the Potency (CP265)?
The Potency was “inactive”.

And the Potency (CP266)?
Its Potency is “inactive”.

And the Potency (CP268)?
The Potency was “inactive”.

And the Potency (CP269)?
The Potency was “inactive”.
